# A number with no mark means an inactive call. Inconclusive results are not listed. Where a call stands in place of a potency, no number is given. The source made the active and inactive calls. Unless noted, calls follow the shape of the full dose curve.
# Tests used:
# [1] = Nuclear factor erythroid 2-related factor 2/antioxidant responsive element (Nrf2/ARE) small molecule agonists: qHTS cell viability counter screen in human keratinocytes (AID 1919968; active = well fitted curve in the direction sought with a large enough effect in the repeat runs; an effect the other way counts as inactive or inconclusive; also: nearly all actives have a fitted effect of over 55% in size; also: potency is read from the fitted curve at half-maximal effect)
# In short: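 Parallel cytotoxicity read: KeratinoSens HaCaT cells, compound treatment 23 h, viability by CellTiter-Fluor fluorescence 1 h post-reagent.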
# [2] = Nuclear factor erythroid 2-related factor 2/antioxidant responsive element (Nrf2/ARE) small molecule agonists: luciferase reporter gene qHTS assay in human keratinocytes (AID 1919969); also: nearly all actives have a fitted effect of over 35% in size; also: potency is read from the fitted curve at half-maximal effect
# [3] = biological target: Gonadotropin-releasing hormone receptor (Homo sapiens) (UniProt P30968); test: Human gonadotropin-releasing hormone receptor (GnRHR) small molecule agonists, calcium flux assay in GnRHR-HEK293 cells (AID 1920063); also: nearly all actives have a fitted effect of over 35% in size
# Sequence of Gonadotropin-releasing hormone receptor (Homo sapiens) (P30968 whole entry, looked up): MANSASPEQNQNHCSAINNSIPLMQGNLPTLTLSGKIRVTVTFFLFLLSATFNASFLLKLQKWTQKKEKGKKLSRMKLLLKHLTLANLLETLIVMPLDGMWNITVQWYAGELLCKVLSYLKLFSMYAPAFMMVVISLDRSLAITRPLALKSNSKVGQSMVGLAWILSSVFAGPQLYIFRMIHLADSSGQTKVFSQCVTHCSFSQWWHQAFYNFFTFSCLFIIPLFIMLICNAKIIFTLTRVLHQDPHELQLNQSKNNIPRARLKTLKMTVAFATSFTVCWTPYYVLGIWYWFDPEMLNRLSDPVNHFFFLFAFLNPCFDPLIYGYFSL
# In short: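 Calcium flux, agonist mode, human GnRHR stably integrated in HEK293; dye 1 h at 37 C before compound; Ex/Em=480/540 kinetic read, 3 min; 15 concentrations, triplicate.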
# [4] = biological target: KiSS-1 receptor (Homo sapiens) (UniProt Q969F8); test: Human kisspeptin (KISS1R) small molecule agonists, calcium flux assay in KISS1R-HEK293 cells (AID 1920064; active = well fitted curve in the direction sought with a large enough effect in the repeat runs; an effect the other way counts as inactive or inconclusive)
# Sequence of KiSS-1 receptor (Homo sapiens) (Q969F8 whole entry, looked up): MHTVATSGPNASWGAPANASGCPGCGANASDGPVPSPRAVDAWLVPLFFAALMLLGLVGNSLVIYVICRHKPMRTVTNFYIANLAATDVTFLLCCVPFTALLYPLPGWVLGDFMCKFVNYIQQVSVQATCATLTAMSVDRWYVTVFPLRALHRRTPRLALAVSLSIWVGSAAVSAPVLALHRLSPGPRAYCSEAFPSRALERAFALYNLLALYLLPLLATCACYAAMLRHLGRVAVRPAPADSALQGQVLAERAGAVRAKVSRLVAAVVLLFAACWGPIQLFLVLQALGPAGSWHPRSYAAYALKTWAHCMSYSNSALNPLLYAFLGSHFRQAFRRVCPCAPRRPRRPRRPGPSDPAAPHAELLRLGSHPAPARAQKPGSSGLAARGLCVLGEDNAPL
# In short: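 Triplicate 15-concentration series were applied to dye-loaded human KISS1R HEK293 cells, and agonist-evoked calcium fluorescence was captured for 3 min.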
# [5] = G protein-coupled receptor (GPCR) small molecule agonists, calcium flux assay: HEK293 wild type cell line counter screen (AID 1920065)
# In short: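 Non-specific calcium responders were flagged by adding DMSO-dissolved compounds to dye-loaded cells and reading 480/540 nm fluorescence each second for 3 min; ATP served as positive control.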
# [6] = p53 small molecule agonists, cell-based qHTS assay with human liver microsomes (AID 1963577);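 also: p53 response element beta-lactamase reporter cells with liver microsomes plus NADPH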
# In short: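 With metabolic activation: human liver microsomes (0.5 mg/mL final) plus NADPH (0.5 mg/mL final) added alongside compounds to p53RE-bla cells; 16 h 37 C exposure; beta-lactamase read by LiveBLAzer fluorescence.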
# [7] = p53 small molecule agonists, cell-based qHTS assay: qHTS cell viability counter screen (AID 1963581); also: nearly all actives have a fitted effect of over 45% in size
# In short: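 Multiplexed with the reporter read, a CellTiter-Glo step (30 min, room temperature) gauges ATP-based viability of HCT-116 p53RE-bla cells after 16 h compound incubation at 37 C.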
# [8] = biological target: 5-hydroxytryptamine receptor 2A (Homo sapiens) (UniProt P28223); test: 5-hydroxytryptamine receptor 2A (HTR2A) small molecule antagonists, cell-based qHTS assay (AID 1963586); also: nearly all actives have a fitted effect of over 45% in size
# Sequence of 5-hydroxytryptamine receptor 2A (Homo sapiens) (P28223 whole entry, looked up): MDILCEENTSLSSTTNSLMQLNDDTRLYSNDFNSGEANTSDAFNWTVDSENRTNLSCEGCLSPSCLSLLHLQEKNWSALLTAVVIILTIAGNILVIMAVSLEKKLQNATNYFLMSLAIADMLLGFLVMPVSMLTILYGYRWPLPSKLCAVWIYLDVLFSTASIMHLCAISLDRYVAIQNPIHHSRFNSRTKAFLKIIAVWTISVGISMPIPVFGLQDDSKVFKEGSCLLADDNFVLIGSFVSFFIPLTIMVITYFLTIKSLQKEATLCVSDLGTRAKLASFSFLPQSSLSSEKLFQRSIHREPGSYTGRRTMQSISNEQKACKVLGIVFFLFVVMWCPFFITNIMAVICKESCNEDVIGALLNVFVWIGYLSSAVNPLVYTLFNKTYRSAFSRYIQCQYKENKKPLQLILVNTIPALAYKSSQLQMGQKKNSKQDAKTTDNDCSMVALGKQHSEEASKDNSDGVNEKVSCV
# In short: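 CHO cells stably expressing human HTR2A were plated for 18 h at 37 C, then loaded with calcium dye for 1 h. Compounds were preincubated 5 min at room temperature before DOI (4 nM solution) was added. Kinetic fluorescence was read for 3 min.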
# [9] = biological target: 5-hydroxytryptamine receptor 2A (Homo sapiens) (UniProt P28223); test: 5-hydroxytryptamine receptor 2A (HTR2A) small molecule agonists, cell-based qHTS assay (AID 1963587); also: nearly all actives have a fitted effect of over 30% in size
# In short: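 HTR2A-CHO cells, plated 18 h at 37 C/5% CO2, dye-loaded 1 h at 37 C; compounds in DMSO added by pin tool (agonist mode). Intracellular calcium flux read as kinetic fluorescence on FDSS over 2 min at 1 s intervals.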
# [10] = biological target: Muscarinic acetylcholine receptor M1 (Homo sapiens) (UniProt P11229); test: Cholinergic receptor muscarinic 1 (CHRM1) small molecule agonists, cell-based qHTS assay (AID 1963589); also: nearly all actives have a fitted effect of over 35% in size
# Sequence of Muscarinic acetylcholine receptor M1 (Homo sapiens) (P11229 whole entry, looked up): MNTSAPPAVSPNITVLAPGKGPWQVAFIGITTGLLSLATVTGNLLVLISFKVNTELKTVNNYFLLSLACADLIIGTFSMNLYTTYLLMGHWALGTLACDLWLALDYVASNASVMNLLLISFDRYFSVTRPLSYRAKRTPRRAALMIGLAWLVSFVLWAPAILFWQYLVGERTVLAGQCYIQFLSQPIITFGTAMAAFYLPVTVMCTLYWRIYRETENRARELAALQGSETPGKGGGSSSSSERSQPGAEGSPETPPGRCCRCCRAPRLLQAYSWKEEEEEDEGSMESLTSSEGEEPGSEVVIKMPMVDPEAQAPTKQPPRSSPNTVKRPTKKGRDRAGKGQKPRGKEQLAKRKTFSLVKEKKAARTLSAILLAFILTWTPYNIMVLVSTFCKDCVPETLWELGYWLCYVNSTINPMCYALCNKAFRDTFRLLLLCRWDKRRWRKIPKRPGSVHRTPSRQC
# In short: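 qHTS, 15-point titration, 3 independent runs: compounds pin-transferred onto dye-loaded CHRM1-CHO cells (human M1), calcium fluorescence followed every second to detect agonism.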
# [11] = biological target: Beta-2 adrenergic receptor (Homo sapiens) (UniProt P07550); test: Adrenergic beta2 receptor (ADRB2) small molecule antagonists, cell-based qHTS assay (AID 1963592); also: series mostly up to about 92 µM; nearly all actives have a fitted effect of over 50% in size
# Sequence of Beta-2 adrenergic receptor (Homo sapiens) (P07550 whole entry, looked up): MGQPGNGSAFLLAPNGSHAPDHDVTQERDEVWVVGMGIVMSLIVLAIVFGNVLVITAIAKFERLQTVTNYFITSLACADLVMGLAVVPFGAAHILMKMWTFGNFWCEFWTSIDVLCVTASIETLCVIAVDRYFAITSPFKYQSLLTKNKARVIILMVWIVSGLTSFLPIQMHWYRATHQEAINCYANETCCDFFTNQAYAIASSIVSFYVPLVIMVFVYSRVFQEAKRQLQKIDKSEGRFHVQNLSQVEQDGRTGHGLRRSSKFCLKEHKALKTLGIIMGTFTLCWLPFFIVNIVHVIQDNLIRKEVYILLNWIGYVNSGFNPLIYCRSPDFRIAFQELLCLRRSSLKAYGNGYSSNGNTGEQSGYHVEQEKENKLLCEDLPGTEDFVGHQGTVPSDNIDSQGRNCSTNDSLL
# In short: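 Assay format: CHO-ADRB2 cells, 18-20hr seeding at 37C/5% CO2, then compound plus 1nM isoproterenol agonist mix for 0.5hr RT. Homogeneous time-resolved fluorescence cAMP detection after 1hr, expressed as 665/615 nm ratio.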
# [12] = biological target: D(2) dopamine receptor (Homo sapiens) (UniProt P14416); test: Dopamine D2 receptor (DRD2) small molecule agonists, cell-based qHTS assay (AID 1963594); also: nearly all actives have a fitted effect of over 35% in size
# Sequence of D(2) dopamine receptor (Homo sapiens) (P14416 whole entry, looked up): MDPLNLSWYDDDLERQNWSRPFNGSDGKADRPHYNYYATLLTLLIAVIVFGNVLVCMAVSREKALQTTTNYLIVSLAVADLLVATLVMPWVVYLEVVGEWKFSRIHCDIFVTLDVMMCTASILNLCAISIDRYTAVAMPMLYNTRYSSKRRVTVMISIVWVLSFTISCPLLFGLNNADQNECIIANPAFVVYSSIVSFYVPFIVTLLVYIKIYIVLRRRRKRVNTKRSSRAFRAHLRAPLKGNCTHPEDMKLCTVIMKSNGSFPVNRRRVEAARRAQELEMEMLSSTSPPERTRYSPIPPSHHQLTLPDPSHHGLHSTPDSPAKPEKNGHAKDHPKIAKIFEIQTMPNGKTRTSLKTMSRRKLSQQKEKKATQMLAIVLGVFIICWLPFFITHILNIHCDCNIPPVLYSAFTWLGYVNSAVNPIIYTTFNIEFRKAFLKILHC
# In short: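 HEK293 cells stably expressing DRD2 were cultured 24 h at 37 C, then given Ro20-1724 (0.1 mM final) and compounds for 10 min at room temperature. NKH477 (200nM) was then added for 30 min. cAMP was read by HTRF.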
# [13] = biological target: D(2) dopamine receptor (Homo sapiens) (UniProt P14416); test: Dopamine D2 receptor (DRD2) small molecule antagonists, cell-based qHTS assay (AID 1963595; active = well fitted inhibition curve with a large enough effect in the signal ratio in the repeat runs, with a control signal flat; the % refers to the signal ratio)
# In short: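 Human DRD2 antagonist qHTS measuring cAMP by HTRF. The cells are exposed to compound for 10 min, then to NKH477 (200 nM) and quinpirole (12 nM) for 30 min at RT, with Ro20-1724 (0.1 mM) present throughout.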
# [14] = p53 small molecule agonists, cell-based qHTS assay with rat liver microsomes: qHTS cell viability counter screen (AID 1963580); also: nearly all actives have a fitted effect of over 45% in size
# In short: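 Counter screen for cytotoxicity under metabolic activation: rat liver microsomes and NADPH, 0.5 mg/mL final each, added with compounds to p53RE-bla HCT-116 cells; 16 h at 37 C, then ATP luminescence read.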
# [15] = p53 small molecule agonists, cell-based qHTS assay (AID 1963582; active = well fitted activation curve with a large enough effect in the signal ratio in the repeat runs, not every such curve was filed as active; the % refers to the signal ratio)
# In short: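 Beta-lactamase reporter cells (p53RE-bla) treated with compounds for 16 h at 37 C; FRET substrate, 2 h, room temperature; fluorescence intensity.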
# [16] = biological target: Muscarinic acetylcholine receptor M1 (Homo sapiens) (UniProt P11229); test: Cholinergic receptor muscarinic 1 (CHRM1) small molecule antagonists, cell-based qHTS assay (AID 1963588); also: nearly all actives have a fitted effect of over 40% in size
# In short: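 Compounds were tested at 15 concentrations in three independent runs. Dye-loaded CHRM1-CHO cells were exposed 5 min at room temperature before stimulation by acetylcholine added at 50nM. Intracellular calcium was read kinetically on FDSS for 3 min.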
# [17] = cAMP Responsive Elements (CRE) small molecule agonists, cell-based qHTS assay (AID 1963590)
# In short: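 Quantitative HTS for CRE agonists: HEK 293T CRE-bla cells, overnight plating, 3 h compound incubation at 37 C/5% CO2, then 2 h room-temperature LiveBLAzer B/G FRET substrate loading.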
# [18] = cAMP Responsive Elements (CRE) small molecule antagonists, cell-based qHTS assay (AID 1963591; active = well fitted inhibition curve with a large enough effect in the signal ratio in the repeat runs, not every such curve was filed as active; the % refers to the signal ratio)
# In short: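 Fluorescence intensity from cleaved LiveBLAzer B/G substrate (2 h, room temperature) quantified CRE-bla activity in HEK 293T cells exposed 3 h to compound with 0.25 uM final NKH477.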
# [19] = p53 small molecule agonists, cell-based qHTS assay with human liver microsomes: qHTS cell viability counter screen (AID 1963579); also: nearly all actives have a fitted effect of over 45% in size
# In short: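 Metabolic activation used human liver microsomes and NADPH, both 0.5 mg/mL final, over 16 hours at 37 C on p53RE-bla cells (4,000/well). Cytotoxicity measured by CellTiter-Glo luminescence, 30 min at room temperature.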
# [20] = p53 small molecule agonists, cell-based qHTS assay with rat liver microsomes (AID 1963578)
# In short: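 Metabolic activation by rat liver microsomes and NADPH, each 0.5 mg/mL final, added right after compounds to p53RE-bla reporter cells (4,000/well, plated 5 h earlier). 16 h at 37 C, then LiveBLAzer substrate for 2 h at room temperature in the dark; fluorescence read-out.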
smiles,measurement,setting,value
Nc1cc(C(F)(F)F)ccc1S,Potency,[1],26.6 µM (active)
same,Potency,[2],13.3 µM (active)
same,Potency,[3],inactive
same,outcome,[4],inactive
same,outcome,[5],inactive
same,Potency,[6],inactive
same,Potency,[7],inactive
same,Potency,[8],inactive
same,Potency,[9],inactive
same,Potency,[10],inactive
same,Potency,[11],inactive
same,Potency,[12],inactive
same,Potency,[13],inactive
CCCCCCCCCCCCCCN(C)C,"activity change, negative = cytotoxicity",[1],2.19% [at 19 µM]
same,"activity, positive = activation",[2],2.64% [at 19 µM]
same,activity change,[3],"-0.071% [at 11.8 µM, hits give high values]"
same,activation,[4],2.68% [at 15.8 µM]
same,activation,[5],-0.129% [at 11.8 µM]
same,activation,[6],-0.299% [at 13.5 µM]
same,"activity change, negative = cytotoxicity",[14],-0.358% [at 13.5 µM]
same,"activity change, negative = cytotoxicity",[7],1.73% [at 13.5 µM]
same,activation,[15],-0.74% [at 13.5 µM]
same,"activity, negative = inhibition",[8],2.96% [at 12.7 µM]
same,activation,[9],12% [at 15.9 µM]
same,"activity, negative = inhibition",[16],5.47% [at 12.6 µM]
same,activation,[10],0.401% [at 15.8 µM]
same,activation,[17],-0.847% [at 19 µM]
same,"activity change, negative = inhibition",[18],-9.63% [at 18.9 µM]
same,"activity change, negative = inhibition",[11],-1.54% [at 19 µM]
same,activation,[12],0.215% [at 19 µM]
same,"activity change, negative = inhibition",[13],-0.238% [at 18.9 µM]
CN1CCN(Cc2cc(-c3ccc4[nH]c(=O)oc4c3)co2)[C@@H](c2ccc(F)cc2)C1,Potency,[1],26.3 µM (active)
same,Potency,[2],13.2 µM (active)
same,Potency,[3],inactive
same,outcome,[4],inactive
same,outcome,[5],inactive
same,Potency,[6],inactive
same,Potency,[19],inactive
same,Potency,[14],inactive
same,Potency,[8],inactive
same,Potency,[10],inactive
same,Potency,[11],inactive
CCCCN1C=CN(C)C1,"activity change, negative = cytotoxicity",[1],3.2% [at 19 µM]
same,"activity, positive = activation",[2],5.6% [at 19 µM]
same,activity change,[3],"1.08% [at 11.8 µM, hits give high values]"
same,activation,[4],2.8% [at 15.8 µM]
same,activation,[5],0.0752% [at 11.8 µM]
same,activation,[6],-0.103% [at 13.5 µM]
same,"activity change, negative = cytotoxicity",[19],-6.5% [at 13.5 µM]
same,"activity change, negative = cytotoxicity",[14],1.05% [at 13.5 µM]
same,activation,[15],-0.772% [at 13.5 µM]
same,"activity, negative = inhibition",[8],-10.9% [at 12.7 µM]
same,activation,[9],7.66% [at 15.9 µM]
same,"activity, negative = inhibition",[16],0.644% [at 12.6 µM]
same,activation,[10],4.26% [at 15.8 µM]
same,activation,[17],-0.578% [at 19 µM]
same,"activity change, negative = inhibition",[18],-0.722% [at 18.9 µM]
same,"activity change, negative = inhibition",[11],3.2% [at 19 µM]
same,activation,[12],0.42% [at 19 µM]
same,"activity change, negative = inhibition",[13],2.35% [at 18.9 µM]
CC(=O)NCCCCCC(=O)O,Potency,[1],inactive
same,Potency,[2],inactive
same,Potency,[3],inactive
same,outcome,[4],inactive
same,outcome,[5],inactive
same,Potency,[6],inactive
same,Potency,[19],inactive
same,Potency,[14],inactive
same,Potency,[15],inactive
same,Potency,[8],inactive
same,Potency,[9],inactive
same,Potency,[16],inactive
same,Potency,[10],inactive
same,Potency,[17],inactive
same,Potency,[18],inactive
same,Potency,[11],inactive
same,Potency,[12],inactive
same,Potency,[13],inactive
Cc1cc(S(=O)(=O)O)ccc1N=Nc1c(O)ccc2ccccc12,Potency,[1],43.3 µM (active)
same,Potency,[2],inactive
same,Potency,[3],inactive
same,outcome,[4],inactive
same,outcome,[5],inactive
same,Potency,[6],inactive
same,Potency,[19],inactive
same,Potency,[14],inactive
same,Potency,[8],inactive
same,Potency,[9],inactive
same,Potency,[16],inactive
same,Potency,[17],inactive
same,Potency,[18],inactive
same,Potency,[12],inactive
same,Potency,[13],inactive
O=C(NCC1CN(c2ccc(N3CCOCC3=O)cc2)C(=O)O1)c1ccc(Cl)s1 (configuration not stated),Potency,[1],inactive
same,Potency,[2],inactive
same,Potency,[3],inactive
same,outcome,[4],inactive
same,outcome,[5],inactive
same,Potency,[6],inactive
same,Potency,[14],inactive
same,Potency,[7],inactive
same,Potency,[15],inactive
same,Potency,[8],inactive
same,Potency,[9],inactive
same,Potency,[16],inactive
same,Potency,[10],inactive
same,Potency,[18],inactive
same,Potency,[11],inactive
CCCCCCCCC(C)=O,Potency,[1],inactive
same,Potency,[2],inactive
same,Potency,[3],inactive
same,outcome,[4],inactive
same,outcome,[5],inactive
same,Potency,[20],inactive
same,Potency,[19],inactive
same,Potency,[14],inactive
same,Potency,[7],inactive
same,Potency,[15],inactive
same,Potency,[8],inactive
same,Potency,[9],inactive
same,Potency,[16],inactive
same,Potency,[10],inactive
same,Potency,[17],inactive
same,Potency,[18],inactive
same,Potency,[11],inactive
same,Potency,[12],inactive
same,Potency,[13],inactive

# Source: PubChem BioAssay (Tox21)
